Holding throughout (design): scale not given: direction of the effect not stated beside the values
Experiment [1] concerns the target Protein translocase subunit SecA (Escherichia coli (strain K12)) (UniProt P10408). Description: Assay to Identify E. coli SecA ATPase Inhibitors. The conditions noted are these: 30 µM. The class given is functional.
Experiment [2] deals with T1, Ubiquitin-activating enzyme e1, putative (Leishmania donovani (strain BPK282A1)) (UniProt E9BSI1).
T1 sequence (whole entry): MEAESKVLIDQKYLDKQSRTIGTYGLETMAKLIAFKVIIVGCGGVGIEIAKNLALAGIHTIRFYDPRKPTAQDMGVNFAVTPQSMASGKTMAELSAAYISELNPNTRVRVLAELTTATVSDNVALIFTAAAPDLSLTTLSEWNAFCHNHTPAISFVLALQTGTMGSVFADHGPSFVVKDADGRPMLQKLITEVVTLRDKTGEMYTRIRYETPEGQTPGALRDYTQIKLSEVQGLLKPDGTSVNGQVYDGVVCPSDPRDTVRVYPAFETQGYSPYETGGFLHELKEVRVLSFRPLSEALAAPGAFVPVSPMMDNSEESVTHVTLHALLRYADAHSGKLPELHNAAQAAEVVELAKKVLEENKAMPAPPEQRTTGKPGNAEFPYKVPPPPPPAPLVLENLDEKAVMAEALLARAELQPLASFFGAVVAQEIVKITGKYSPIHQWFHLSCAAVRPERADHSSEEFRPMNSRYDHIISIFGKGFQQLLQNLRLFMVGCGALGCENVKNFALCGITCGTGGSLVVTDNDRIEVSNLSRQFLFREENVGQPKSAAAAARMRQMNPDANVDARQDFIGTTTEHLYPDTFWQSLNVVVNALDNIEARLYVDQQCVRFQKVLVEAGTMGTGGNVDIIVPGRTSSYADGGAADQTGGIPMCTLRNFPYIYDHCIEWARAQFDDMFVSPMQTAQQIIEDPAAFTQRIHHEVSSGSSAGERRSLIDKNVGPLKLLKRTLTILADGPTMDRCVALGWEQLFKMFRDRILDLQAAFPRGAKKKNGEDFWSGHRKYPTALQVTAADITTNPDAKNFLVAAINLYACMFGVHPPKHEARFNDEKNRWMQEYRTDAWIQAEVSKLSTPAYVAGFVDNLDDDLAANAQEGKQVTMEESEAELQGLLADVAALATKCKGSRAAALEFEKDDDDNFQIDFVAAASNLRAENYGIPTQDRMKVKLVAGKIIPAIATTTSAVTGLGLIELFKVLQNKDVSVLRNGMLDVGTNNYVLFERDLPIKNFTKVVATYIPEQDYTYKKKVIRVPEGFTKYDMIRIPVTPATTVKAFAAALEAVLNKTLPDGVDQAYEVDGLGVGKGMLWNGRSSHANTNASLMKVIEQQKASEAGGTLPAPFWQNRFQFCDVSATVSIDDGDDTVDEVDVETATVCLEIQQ
Description: Leishmania donovani Ubiquitin Activating Enzyme (LdE1). The experiment is classed as functional. The conditions noted are these: 30 µM.

Experiment [3] deals with AMP-activated protein kinase, AMPK (Homo sapiens) (UniProt P54646+O43741+P54619+Q9UGJ0+Q9Y478+Q13131+Q9UGI9). Description: AMP-dependent Kinase enzyme assay. An in vitro enzyme assay that detects ADP turnover that is directly proportional to AMPK activity. This uses naive AMPK that is activated during the assay with MK-8722. The class given is functional. The conditions noted are these: 30 µM.

Experiment [4] concerns the target Sialic acid-binding Ig-like lectin 9 (Homo sapiens) (UniProt Q9Y336). Put plainly: Hs-Siglec9 ALPHAscreen SOP 20170721. The note with it: 10 µM. (In Alpha technology, singlet oxygen from a donor bead excites a nearby acceptor bead.)
The next experiment relates to Trypanosoma cruzi. Put plainly: Trypanosoma cruzi phosphomannomutase and mannose-1-phosphate guanylyltransferase assay. The experiment is classed as functional. The note with it: 10 µM.
The target of experiment [5] is T2, Arginase-2, mitochondrial (Homo sapiens) (UniProt P78540).
T2 sequence (whole entry): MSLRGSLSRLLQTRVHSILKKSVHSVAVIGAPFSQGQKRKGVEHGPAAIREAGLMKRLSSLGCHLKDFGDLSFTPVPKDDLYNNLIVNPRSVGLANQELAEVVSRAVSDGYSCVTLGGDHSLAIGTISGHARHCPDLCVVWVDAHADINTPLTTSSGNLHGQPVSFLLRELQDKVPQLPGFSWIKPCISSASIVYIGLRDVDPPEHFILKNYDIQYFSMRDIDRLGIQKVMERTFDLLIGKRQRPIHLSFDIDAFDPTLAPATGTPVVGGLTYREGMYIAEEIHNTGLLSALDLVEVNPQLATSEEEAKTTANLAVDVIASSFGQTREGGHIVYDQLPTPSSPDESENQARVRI
Description: in vitro enzyme assay to detect the production of urea directly proportional to the activity of Arginase II. Further: in the data most compounds retested in dose-response had high values. The experiment is classed as functional. The conditions noted are these: 33.3 µM.

In experiment [6] the target is T3, Proteasome subunit beta (Trypanosoma cruzi) (UniProt O96673).
T3 sequence (whole entry): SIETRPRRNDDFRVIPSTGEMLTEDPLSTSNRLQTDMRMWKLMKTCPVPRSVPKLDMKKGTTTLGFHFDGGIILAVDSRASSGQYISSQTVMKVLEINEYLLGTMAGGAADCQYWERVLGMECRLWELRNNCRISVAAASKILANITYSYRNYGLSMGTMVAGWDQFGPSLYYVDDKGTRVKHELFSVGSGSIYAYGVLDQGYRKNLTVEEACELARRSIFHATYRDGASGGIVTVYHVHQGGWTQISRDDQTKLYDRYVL
Description: Trypanosoma cruzi proteasome chymotrypsin-like activity (TcProtChymo) assay. Further: in the data most compounds retested in dose-response had high values. The class given is functional. The note with it: 9.37 µM.

A further experiment is filed under the species Homo sapiens. Description: To identify inhibition of the IFN signalling (Jak-Stat) pathway via expression of an eGFP reporter gene under the control of an IFN-stimulated response element (ISRE) containing MxA promoter. The experiment is classed as functional. The note with it: 30 µM. Background: Reporter assays use an easily measured gene product as a stand-in for the process of interest.

Experiment [7] addresses T4, Tyrosyl-tRNA synthetase, putative (Trypanosoma cruzi (strain CL Brener)) (UniProt Q4DSP6).
T4 sequence (whole entry): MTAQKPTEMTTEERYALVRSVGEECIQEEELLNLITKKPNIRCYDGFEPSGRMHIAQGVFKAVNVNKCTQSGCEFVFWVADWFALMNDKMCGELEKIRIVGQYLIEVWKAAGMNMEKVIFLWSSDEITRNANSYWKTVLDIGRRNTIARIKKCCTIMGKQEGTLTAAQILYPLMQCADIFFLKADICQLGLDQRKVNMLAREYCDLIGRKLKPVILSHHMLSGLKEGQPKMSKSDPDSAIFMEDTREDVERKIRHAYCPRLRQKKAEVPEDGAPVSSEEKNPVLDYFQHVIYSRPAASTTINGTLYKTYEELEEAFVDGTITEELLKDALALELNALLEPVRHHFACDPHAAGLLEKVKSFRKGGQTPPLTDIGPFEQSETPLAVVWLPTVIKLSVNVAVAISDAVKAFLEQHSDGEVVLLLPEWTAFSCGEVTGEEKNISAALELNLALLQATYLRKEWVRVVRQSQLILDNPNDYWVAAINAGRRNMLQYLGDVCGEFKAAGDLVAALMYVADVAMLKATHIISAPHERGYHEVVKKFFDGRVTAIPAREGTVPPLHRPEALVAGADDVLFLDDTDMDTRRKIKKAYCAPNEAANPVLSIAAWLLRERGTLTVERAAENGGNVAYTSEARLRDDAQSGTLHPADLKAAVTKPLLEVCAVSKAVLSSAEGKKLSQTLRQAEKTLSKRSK
Description: Trypanosoma cruzi tyrosyl tRNA synthetase (TcYRS) _High Tyrosine SOP. Further: in the data most compounds retested in dose-response had high values. The experiment is classed as functional. The note with it: 30 µM.

In experiment [8] the target is T4, Tyrosyl-tRNA synthetase, putative (Trypanosoma cruzi (strain CL Brener)). Put plainly: Trypanosoma cruzi tyrosyl tRNA synthetase (TcYRS) SOP. The class given is functional. The conditions noted are these: 30 µM.
In experiment [9] the target is Chromo domain-containing protein 1 (Saccharomyces cerevisiae (strain ATCC 204508 / S288c) (Baker's yeast)) (UniProt P32657). Description: ScCHD-1 Enzyme Inhibition Assay. Further: in the data most compounds retested in dose-response had high values. The conditions noted are these: 30 µM. The experiment is classed as functional.

This passage reports Percent Effect results from ChEMBL document CHEMBL3988442, “University of Dundee, Small-Polar-MMV Screening Library” (2021).

For some assays here: Results with a measured potency or affinity are listed apart.

Chain of Sialic acid-binding Ig-like lectin 9 (Homo sapiens) (Q9Y336 whole entry): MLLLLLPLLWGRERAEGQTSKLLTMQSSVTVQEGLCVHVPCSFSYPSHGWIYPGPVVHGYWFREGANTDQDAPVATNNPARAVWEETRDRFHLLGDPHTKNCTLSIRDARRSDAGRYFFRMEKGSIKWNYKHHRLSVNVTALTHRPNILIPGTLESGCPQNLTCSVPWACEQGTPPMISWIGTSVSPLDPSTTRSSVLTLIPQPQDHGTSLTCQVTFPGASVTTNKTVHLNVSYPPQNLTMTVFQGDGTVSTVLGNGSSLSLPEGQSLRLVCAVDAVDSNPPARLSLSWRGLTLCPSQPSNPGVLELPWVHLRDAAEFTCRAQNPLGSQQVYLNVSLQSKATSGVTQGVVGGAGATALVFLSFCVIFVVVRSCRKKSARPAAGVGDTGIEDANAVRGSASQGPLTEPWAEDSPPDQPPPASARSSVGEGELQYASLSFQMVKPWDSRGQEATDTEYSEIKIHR
Chain of Chromo domain-containing protein 1 (Saccharomyces cerevisiae (strain ATCC 204508 / S288c) (Baker's yeast)) (P32657 whole entry, the tested form may be a part): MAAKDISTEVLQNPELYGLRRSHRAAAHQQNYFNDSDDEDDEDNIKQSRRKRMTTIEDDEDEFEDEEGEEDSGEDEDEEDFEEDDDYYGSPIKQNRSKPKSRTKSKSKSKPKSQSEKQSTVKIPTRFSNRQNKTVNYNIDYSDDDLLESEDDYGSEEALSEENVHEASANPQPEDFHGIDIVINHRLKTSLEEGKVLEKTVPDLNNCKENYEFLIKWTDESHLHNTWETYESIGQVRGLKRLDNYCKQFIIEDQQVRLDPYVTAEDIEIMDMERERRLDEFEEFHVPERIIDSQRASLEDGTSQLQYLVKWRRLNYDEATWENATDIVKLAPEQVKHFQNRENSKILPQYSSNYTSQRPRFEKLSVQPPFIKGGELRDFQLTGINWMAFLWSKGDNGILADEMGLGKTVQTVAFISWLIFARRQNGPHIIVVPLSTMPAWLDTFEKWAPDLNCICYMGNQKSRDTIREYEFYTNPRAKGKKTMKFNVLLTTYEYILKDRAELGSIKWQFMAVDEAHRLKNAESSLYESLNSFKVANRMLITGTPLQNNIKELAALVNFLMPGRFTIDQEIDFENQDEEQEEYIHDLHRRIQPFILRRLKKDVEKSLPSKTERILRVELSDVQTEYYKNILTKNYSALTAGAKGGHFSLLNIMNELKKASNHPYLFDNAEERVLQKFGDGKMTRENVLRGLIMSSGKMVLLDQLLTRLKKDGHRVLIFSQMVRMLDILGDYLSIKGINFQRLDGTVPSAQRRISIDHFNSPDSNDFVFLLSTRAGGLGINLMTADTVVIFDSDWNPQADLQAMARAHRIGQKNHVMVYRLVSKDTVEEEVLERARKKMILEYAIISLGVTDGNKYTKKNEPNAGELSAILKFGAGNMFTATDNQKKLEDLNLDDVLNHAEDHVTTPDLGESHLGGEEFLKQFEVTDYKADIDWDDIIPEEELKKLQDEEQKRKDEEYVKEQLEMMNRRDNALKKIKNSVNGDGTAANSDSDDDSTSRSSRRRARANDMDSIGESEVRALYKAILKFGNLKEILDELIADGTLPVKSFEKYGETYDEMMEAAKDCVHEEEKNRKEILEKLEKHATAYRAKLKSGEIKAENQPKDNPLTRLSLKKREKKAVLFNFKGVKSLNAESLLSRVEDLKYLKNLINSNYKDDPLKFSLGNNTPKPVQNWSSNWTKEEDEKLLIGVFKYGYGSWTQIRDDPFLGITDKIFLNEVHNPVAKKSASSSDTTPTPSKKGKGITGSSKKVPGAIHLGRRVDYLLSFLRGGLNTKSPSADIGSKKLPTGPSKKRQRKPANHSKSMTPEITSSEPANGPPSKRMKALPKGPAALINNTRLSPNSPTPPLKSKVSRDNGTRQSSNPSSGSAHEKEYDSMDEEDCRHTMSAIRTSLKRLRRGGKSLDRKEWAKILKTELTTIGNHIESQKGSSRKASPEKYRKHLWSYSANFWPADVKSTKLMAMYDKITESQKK
Chain of Protein translocase subunit SecA (Escherichia coli (strain K12)) (P10408 whole entry): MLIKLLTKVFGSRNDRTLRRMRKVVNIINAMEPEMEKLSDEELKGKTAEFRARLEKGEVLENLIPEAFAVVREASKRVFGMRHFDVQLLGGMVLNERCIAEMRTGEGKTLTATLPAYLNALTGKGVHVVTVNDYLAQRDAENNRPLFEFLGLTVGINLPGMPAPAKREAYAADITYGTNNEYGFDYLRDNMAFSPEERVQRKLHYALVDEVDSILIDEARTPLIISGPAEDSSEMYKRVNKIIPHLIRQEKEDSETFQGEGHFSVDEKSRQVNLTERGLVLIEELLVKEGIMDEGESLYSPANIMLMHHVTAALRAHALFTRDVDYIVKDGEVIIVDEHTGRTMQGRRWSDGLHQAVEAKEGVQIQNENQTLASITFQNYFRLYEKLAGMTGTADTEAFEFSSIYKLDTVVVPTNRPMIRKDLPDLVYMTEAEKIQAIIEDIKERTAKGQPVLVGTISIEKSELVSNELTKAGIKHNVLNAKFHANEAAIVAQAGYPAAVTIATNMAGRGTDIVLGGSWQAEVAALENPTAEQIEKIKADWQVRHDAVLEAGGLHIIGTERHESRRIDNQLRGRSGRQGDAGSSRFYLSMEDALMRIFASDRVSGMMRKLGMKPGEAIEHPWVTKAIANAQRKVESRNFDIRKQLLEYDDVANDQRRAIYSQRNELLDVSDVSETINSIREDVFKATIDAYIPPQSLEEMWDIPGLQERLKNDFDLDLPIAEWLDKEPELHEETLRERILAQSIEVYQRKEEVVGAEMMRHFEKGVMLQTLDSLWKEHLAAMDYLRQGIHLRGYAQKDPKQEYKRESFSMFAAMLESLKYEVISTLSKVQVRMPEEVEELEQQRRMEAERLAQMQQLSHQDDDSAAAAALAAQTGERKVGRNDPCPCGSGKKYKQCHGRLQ

In the case of `CC(=O)c1cn(CC(=O)NC(C(=O)O)C(C)C)c2ccccc12` (stereo not given), the Percent Effect in experiment [1] was -5.18%; in [2] it was -2.67%; in [3], 1.25%; in [4], -4.07%; in the experiment with Trypanosoma cruzi it was -3.99%; in experiment [5], -1.04%. In addition, the Percent Effect in experiment [6] was 8.72%; in the experiment filed under Homo sapiens it was -13.9%; in [7], 1.64%; in experiment [8], 1.24%; in experiment [9], 3.17%.

On to `Cc1ccc(C(=O)N2CCC3(CC2)CC(c2ccccc2)C(=O)N3)cn1` (stereo not given), for which the Percent Effect in [1] was 0.117%; in [2], 18.7%; in [3] it was -5.79%; in experiment [4], -1.61%; in the experiment on Trypanosoma cruzi it was 1.93%; in [5], -48.9%. Also, the Percent Effect in experiment [6] is 18.1%; in the experiment listed under Homo sapiens, 4.12%; in experiment [7], 1.04%; in experiment [8] it was 27.5%; in experiment [9], -17.9%.

With `O=C(Cc1cccc(F)c1)N1CCCCC1c1ccn2ccnc2n1` (stereo not given), the Percent Effect in experiment [1] is -5.83%; in experiment [2], -4.05%; in [3], 14.6%; in [4], 3.14%; in the experiment with Trypanosoma cruzi it was -3.16%; in experiment [5], -4.41%. Also, the Percent Effect in [6] was 5.3%; in the experiment filed under Homo sapiens, 10.2%; in [7], -4.3%; in experiment [8], -9.09%; in experiment [9] it was -10.5%.

In the case of `Cc1ccc(S(=O)(=O)N2C[C@H]3C[C@H](NC(=O)c4ccn(C)n4)[C@H]3C2)cc1`, the Percent Effect in [1] is -7.65%; in experiment [2], 17.6%; in experiment [3], -0.91%; in experiment [4] it was 4.49%; in the experiment on Trypanosoma cruzi, -0.395%; in experiment [5] it was -3.48%. Besides, the Percent Effect in experiment [6] was 9.36%; in the experiment filed under Homo sapiens, 16.8%; in [7] it was 2.15%; in [8], 9.09%; in [9], -25.8%.

As for `Cc1nc(COc2cccc(C#N)c2)no1`, the Percent Effect is -1.52% in [1]; 21.1% in [2]; -5.19% in experiment [3]; 8.22% in [4]; 5.13% in the experiment with Trypanosoma cruzi; -0.36% in experiment [5]. In addition, the Percent Effect in experiment [6] was 8.21%; in the experiment filed under Homo sapiens it was -0.09%; in experiment [7], 10.3%; in experiment [8] it was 25.9%; in experiment [9], -8.11%.

With `COc1cc(CNCCc2nc(C)cs2)cc2c1OCCO2`, the Percent Effect in [1] is -2.37%; in [2], 5.26%; in experiment [3], 1.5%; in experiment [4], 15.7%; with Trypanosoma cruzi, -1.13%; in experiment [5] it was -3.06%. Further, the Percent Effect in experiment [6] was 12.5%; in the experiment listed under Homo sapiens, 10.1%; in [7], 4.41%; in [8] it was 12.2%; in experiment [9], -7.14%.

In the case of `O=C(CCOc1ccccc1)N1CCC(Nc2cccnn2)CC1`, the Percent Effect was -6.73% in experiment [1]; 13.2% in [2]; -7.1% in [3]; 16.8% in experiment [4]; 2.15% with Trypanosoma cruzi; -0.719% in [5]. Also, the Percent Effect in [6] is 5.5%; in the experiment listed under Homo sapiens it was 8.93%; in experiment [7], 6.4%; in [8], 18.5%; in experiment [9], -5.39%.

With `O=C(CCCc1nc2ccccc2[nH]1)N1CCCC(n2cccn2)C1` (stereo not given), the Percent Effect was -4.65% in experiment [1]; 10.5% in experiment [2]; -3.13% in [3]; 5.64% in experiment [4]; 8.27% in the experiment on Trypanosoma cruzi; -5.36% in experiment [5]. Moreover, the Percent Effect in experiment [6] is 7.18%; in the experiment listed under Homo sapiens, -2.05%; in [7], 5.39%; in experiment [8], 17.1%; in experiment [9] it was -12%.

In the case of `c1ncc(Nc2nccc(C3CCCCN3CC3CCCCC3)n2)cn1` (stereo not given), the Percent Effect in experiment [1] was -4.71%; in [2] it was 13.3%; in experiment [3] it was 10.8%; in [4] it was -4.81%; in the experiment on Trypanosoma cruzi, -0.591%; in experiment [5], 3.5%. The Percent Effect was 10.5% in [6]; 21.9% in the experiment listed under Homo sapiens; 2.13% in experiment [7]; 11.5% in experiment [8]; -6.48% in [9].

For `N#CC(Sc1nnnn1C1CCOCC1)C1CCCCC1` (stereo not given), the Percent Effect is -4.28% in experiment [1]; 2.67% in experiment [2]; 0.0297% in experiment [3]; 9.31% in experiment [4]; -5.55% in the experiment on Trypanosoma cruzi; 0.521% in [5]. For the same compound, the Percent Effect in experiment [6] was 7.32%; in the experiment listed under Homo sapiens, -0.799%; in experiment [7], 3.83%; in experiment [8], 6.17%; in experiment [9], -4.6%.
